In PubChem BioAssay one finds composite z-score and z-score data, which are given here for 5 molecules.

Activity calls are given as the source filed them.

The test system of test [1] is Plasmodium falciparum Sir2 (PF13_0152, Sir2A). Put plainly: Plasmodium falciparum Sir2A binding compounds – biochemical, small-molecule microarray, 635 nm fluorescence, primary screen (AID 1098).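 Further: score merges spot fluorescence intensity with its signal-to-noise ratio.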 To be noted: fluorescence 635 nm, higher = more signal.
Test [2] in a line: probe aDKK1 binding to arrayed compounds – biochemical, biotinylated probe, 635/667 nm fluorescence, primary screen (AID 1099).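 Further: score merges 667nm spot fluorescence with signal to noise across triplicate slides.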 To be noted: small-molecule microarray, higher = more signal.
Test [3] can be described thus: probe aCHRDL2 binding to arrayed compounds – biochemical, biotinylated probe, 635/667 nm fluorescence, primary screen (AID 1100). Conditions: small-molecule microarray, higher = more signal.
A short description of test [4]: change in splice reporter luminescence, either direction, cell-based, HEK293, spliceosome inhibition project, primary screen (AID 1101).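 Further: HEK293 cells carrying a splicing-competent luciferase reporter gene; test concentration not given here.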 To be noted: HEK293 splicing luciferase reporter, 24 h, higher = more signal, called active from +8 up or from −8 down. Background: A reporter such as luciferase makes a cellular process visible.
The target of test [5] is Fibroblast growth factor 10 (Homo sapiens) (UniProt O15520). Description: compounds binding fibroblast growth factor 10 – biochemical, small-molecule microarray, 635 nm fluorescence, primary screen (AID 1102). Conditions: FGF10 binding, fluorescence 635 nm, higher = more signal.
Test [6] deals with glycogen synthase kinase-3 (GSK3A per assay name; protocol says GSK3B). Put plainly: compounds binding glycogen synthase kinase-3 – biochemical, small-molecule microarray, 635 nm fluorescence, GSK3A, primary screen (AID 1103). Further: the record names both GSK3A and GSK3B. To be noted: fluorescence 635 nm, higher = more signal.
Test [7] has as its target Epidermal growth factor receptor (Homo sapiens) (UniProt P00533). Put plainly: compounds binding epidermal growth factor receptor – biochemical, small-molecule microarray, 635 nm fluorescence, primary screen (AID 1104).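 Further: score merges 667 nm emission intensity with spot signal to noise over triplicate slides.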 To be noted: EGFR binding, higher = more signal.
In test [8] the target is Follistatin-related protein 3 (Homo sapiens) (UniProt O95633). Description: compounds binding follistatin-related protein 3 – biochemical, small-molecule microarray, 635 nm fluorescence, primary screen (AID 1105).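 Further: score merges emission near 667 nm and signal to noise per printed spot across three slides.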 To be noted: FSTL3 binding, higher = more signal.
Test [9] has as its target Dickkopf-related protein 1 (Homo sapiens) (UniProt O94907). Put plainly: small molecules binding DKK1 protein – biochemical, small-molecule microarray, 635 nm fluorescence scan, primary screen (AID 1106).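 Further: score merges emission near 667 nm with signal to noise over three replicate slides.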 To be noted: higher = more signal.
The subject of test [10] is Inhibin beta A chain (activin A). Put plainly: small molecules binding activin A – biochemical, small-molecule microarray, 635 nm fluorescence scan, primary screen (AID 1107).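 Further: mouse activin A protein probed at 4.33 µg/mL on printed slides; score merges bound-protein fluorescence near 667 nm with spot signal-to-noise.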 To be noted: INHBA, higher = more signal.
Test [11] relates to Human papillomavirus type 1a protein E7 (residues 44-93). Put plainly: small molecules binding HPV E7 44-93 – biochemical, small-molecule microarray, residues 44-93, 635 nm fluorescence, primary screen (AID 1108).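 Further: E7 fragment applied at 1 µg/mL in TBST for 1 h at 4 C; score combines spot fluorescence with its signal to noise ratio.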 Conditions: fluorescence 635 nm, higher = more signal.
Test [12] is described as follows: hepatitis C replication reporter changes, two-sided – Huh7 cells, luciferase reporter, HCV replication inhibitor project, primary screen (AID 1109).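 Further: huh7 hepatoma cells harbouring a luciferase neomycin HCV replicon reporter; luciferase luminescence as measure of HCV replicon replication; test concentration not given here.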 To be noted: Huh7 HCV replicon luciferase reporter, 48 h; higher = more signal.
For test [13], the target named is Left-right determination factor 2 (Homo sapiens) (UniProt O00292). Description: small molecules binding LEFTY2 protein – biochemical, small-molecule microarray, 635 nm fluorescence scan, primary screen (AID 1110). To be noted: higher = more signal.
The target of test [14] is Calmodulin-1 (Homo sapiens) (UniProt P0DP23). Put plainly: small molecules binding calmodulin-1 with EGTA – biochemical, small-molecule microarray, Cy5-labelled CALM1, profiling panel (AID 1111).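 Further: labelled calmodulin applied in Tris saline Tween buffer holding calcium plus EGTA and DTT.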 To be noted: Cy5-CALM1 binding fluorescence, higher = more signal.
For test [15] the target is unchanged. Put plainly: small molecules binding Ca-loaded calmodulin-1 – biochemical, small-molecule microarray, Cy5-labelled CALM1, plus calcium, artefact control for SMM control-protein annotation, profiling panel (AID 1112).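 Further: score merges spot fluorescence with signal to noise from triplicate slides.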 To be noted: Cy5-CALM1 binding fluorescence, higher = more signal.
The nature of test [16]: probe aWnt5a binding to arrayed compounds – biochemical, biotinylated probe, 635/667 nm fluorescence, primary screen (AID 1113).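 Further: score merges 667 nm fluorescence intensity with signal-to-noise per printed feature.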 To be noted: small-molecule microarray, higher = more signal.
Test [17] can be described thus: probe aShh binding to arrayed compounds – biochemical, biotinylated probe, 635/667 nm fluorescence, primary screen (AID 1114).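 Further: probe is biotin-labelled aShh protein from a stem cell growth factor screen; measures binding of labelled protein to compounds printed on the slide; score merges feature fluorescence at 667 nm with signal-to-noise.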 To be noted: small-molecule microarray, higher = more signal.
Test [18] is described as follows: probe aNog binding to arrayed compounds – biochemical, biotinylated probe, 635/667 nm fluorescence, primary screen (AID 1115).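 Further: probe is biotinylated aNog protein used at 0.15 µg/mL for 1 h at 4 C; z-score combines 667 nm fluorescence of each spot with its signal to noise.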 Conditions: small-molecule microarray, higher = more signal.
Test [19] addresses Torsin-1A-interacting protein 1 (Homo sapiens) (UniProt Q5JTV8). Description: compound microarray binding of lysate hLAP1 – cell lysate, small-molecule microarray, COS7 lysate, 635/667 nm fluorescence, primary screen (AID 1116). To be noted: 635 nm fluorescence, higher = more signal.
Test [20] deals with Alpha-bungarotoxin (Bungarus multicinctus) (UniProt P60615). Description: compounds binding labelled alpha-BTX control protein – biochemical, small-molecule microarray, Alexa647 label, 635/667 nm fluorescence, artefact control for SMM control protein annotation, profiling panel (AID 1117). Conditions: alpha-BTX-A647 binding fluorescence, higher = more signal.
Chain of Alpha-bungarotoxin (Bungarus multicinctus) (P60615 whole entry, looked up): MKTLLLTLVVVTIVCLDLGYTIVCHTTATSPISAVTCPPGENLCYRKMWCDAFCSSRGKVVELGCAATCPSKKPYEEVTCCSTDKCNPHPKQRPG

Chain of Fibroblast growth factor 10 (Homo sapiens) (O15520 whole entry, looked up): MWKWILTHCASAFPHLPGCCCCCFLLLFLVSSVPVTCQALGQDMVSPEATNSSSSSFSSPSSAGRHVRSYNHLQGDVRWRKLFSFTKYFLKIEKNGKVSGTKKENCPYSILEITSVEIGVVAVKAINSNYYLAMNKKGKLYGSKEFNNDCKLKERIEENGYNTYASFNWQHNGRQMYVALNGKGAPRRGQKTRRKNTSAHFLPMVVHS
Chain of Epidermal growth factor receptor (Homo sapiens) (P00533 whole entry, looked up): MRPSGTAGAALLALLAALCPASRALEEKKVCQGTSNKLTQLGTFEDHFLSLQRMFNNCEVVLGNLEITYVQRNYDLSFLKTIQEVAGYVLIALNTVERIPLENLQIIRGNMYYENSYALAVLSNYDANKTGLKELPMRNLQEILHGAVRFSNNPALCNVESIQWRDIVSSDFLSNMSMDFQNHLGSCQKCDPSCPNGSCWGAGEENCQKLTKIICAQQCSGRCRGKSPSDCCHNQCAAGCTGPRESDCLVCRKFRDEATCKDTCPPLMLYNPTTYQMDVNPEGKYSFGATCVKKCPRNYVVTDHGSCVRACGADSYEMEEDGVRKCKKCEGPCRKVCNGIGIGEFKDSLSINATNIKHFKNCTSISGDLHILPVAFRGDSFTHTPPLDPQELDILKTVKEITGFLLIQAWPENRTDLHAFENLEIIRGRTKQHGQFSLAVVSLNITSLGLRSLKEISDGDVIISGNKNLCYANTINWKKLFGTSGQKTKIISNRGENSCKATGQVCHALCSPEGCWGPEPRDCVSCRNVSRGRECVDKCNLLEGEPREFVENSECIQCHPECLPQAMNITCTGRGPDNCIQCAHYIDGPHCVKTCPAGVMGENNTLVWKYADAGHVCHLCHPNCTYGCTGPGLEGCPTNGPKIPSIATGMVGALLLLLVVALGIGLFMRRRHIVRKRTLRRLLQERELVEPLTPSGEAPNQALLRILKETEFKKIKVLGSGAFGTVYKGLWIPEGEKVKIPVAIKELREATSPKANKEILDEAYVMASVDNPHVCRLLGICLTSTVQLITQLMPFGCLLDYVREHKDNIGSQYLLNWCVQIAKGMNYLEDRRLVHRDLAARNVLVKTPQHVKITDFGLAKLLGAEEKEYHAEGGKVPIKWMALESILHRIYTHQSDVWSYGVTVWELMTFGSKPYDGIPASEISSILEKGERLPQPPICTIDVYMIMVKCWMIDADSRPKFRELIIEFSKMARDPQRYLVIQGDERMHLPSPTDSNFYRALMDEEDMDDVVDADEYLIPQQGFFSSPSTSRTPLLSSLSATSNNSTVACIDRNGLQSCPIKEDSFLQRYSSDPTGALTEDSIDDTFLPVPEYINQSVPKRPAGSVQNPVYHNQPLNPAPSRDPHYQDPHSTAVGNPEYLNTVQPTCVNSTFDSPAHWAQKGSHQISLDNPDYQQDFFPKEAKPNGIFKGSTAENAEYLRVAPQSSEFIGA
Chain of Torsin-1A-interacting protein 1 (Homo sapiens) (Q5JTV8 whole entry, looked up): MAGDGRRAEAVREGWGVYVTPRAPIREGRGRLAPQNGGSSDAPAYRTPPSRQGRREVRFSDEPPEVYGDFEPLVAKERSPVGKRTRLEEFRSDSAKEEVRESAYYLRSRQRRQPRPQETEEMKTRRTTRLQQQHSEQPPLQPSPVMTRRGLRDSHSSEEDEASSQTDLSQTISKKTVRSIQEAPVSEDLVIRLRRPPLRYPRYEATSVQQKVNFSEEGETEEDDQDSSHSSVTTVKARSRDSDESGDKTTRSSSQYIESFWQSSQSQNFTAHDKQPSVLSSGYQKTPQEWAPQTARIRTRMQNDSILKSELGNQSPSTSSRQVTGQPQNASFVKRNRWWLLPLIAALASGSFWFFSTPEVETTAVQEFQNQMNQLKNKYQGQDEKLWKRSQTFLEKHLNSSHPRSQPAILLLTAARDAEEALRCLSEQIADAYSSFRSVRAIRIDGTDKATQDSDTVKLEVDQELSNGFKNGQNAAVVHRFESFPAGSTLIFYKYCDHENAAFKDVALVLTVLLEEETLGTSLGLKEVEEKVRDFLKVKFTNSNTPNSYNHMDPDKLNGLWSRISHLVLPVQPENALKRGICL
Chain of Follistatin-related protein 3 (Homo sapiens) (O95633 whole entry, looked up): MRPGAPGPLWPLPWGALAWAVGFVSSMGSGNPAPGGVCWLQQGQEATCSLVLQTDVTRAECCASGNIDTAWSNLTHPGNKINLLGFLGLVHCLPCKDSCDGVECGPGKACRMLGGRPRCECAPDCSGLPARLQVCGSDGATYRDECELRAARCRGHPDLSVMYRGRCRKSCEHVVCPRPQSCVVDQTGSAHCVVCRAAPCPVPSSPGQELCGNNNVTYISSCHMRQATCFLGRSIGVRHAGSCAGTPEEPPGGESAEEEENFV
Chain of Dickkopf-related protein 1 (Homo sapiens) (O94907 whole entry, looked up): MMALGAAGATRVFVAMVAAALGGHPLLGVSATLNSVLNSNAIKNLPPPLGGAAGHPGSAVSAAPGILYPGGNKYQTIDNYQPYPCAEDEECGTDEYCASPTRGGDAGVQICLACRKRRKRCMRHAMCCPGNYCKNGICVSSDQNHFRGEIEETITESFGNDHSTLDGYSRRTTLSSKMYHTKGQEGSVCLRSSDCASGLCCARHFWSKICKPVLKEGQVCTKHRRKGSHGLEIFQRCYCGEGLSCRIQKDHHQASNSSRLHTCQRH
Chain of Left-right determination factor 2 (Homo sapiens) (O00292 whole entry, looked up): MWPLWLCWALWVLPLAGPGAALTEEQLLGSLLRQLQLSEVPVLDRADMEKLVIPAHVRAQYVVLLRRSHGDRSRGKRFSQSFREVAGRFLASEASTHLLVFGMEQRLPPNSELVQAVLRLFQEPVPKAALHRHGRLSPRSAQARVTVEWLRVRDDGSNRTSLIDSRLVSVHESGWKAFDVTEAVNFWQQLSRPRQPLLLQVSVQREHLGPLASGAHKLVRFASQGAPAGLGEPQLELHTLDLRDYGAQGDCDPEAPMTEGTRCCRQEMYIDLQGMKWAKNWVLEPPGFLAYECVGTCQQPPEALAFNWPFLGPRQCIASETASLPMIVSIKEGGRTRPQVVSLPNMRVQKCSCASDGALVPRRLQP

With `C=C(C)C1CCC(C(O)C2C=CC3C(=O)N(C)C(=O)C3N2Nc2cc(OC)c(OC)c(OC)c2)CC1` (stereo not given), the composite z-score in test [1] turned out to be 0.506; in test [2], 0.005; in [3], 0.422; in test [5] it was 0.755; in [6], 1.17; in test [7], 0.885. Moreover, the composite z-score in test [8] was 1.15; in test [9], 0.519; in test [10] it was 1.11; in test [11] it was 1.4; in test [13] it was 0.428; in test [14], 0.655. The composite z-score in test [15] is -0.157; in test [16] it was 0.0101; in [17], -0.0243; in test [18] it was 0.993; in test [19], -0.161; in test [20], 1.26. Besides, the z-score was 0.719 (inactive) in test [4] and -0.355 in test [12].

For `COCCCNC(=O)[C@@H]1c2ccccc2C(=O)N(C2Cc3ccccc3C2)[C@H]1c1ccc(CO)cc1`, the composite z-score in test [1] turned out to be 0.122; in [2], 0.299; in test [3], 0.186; in test [5], 0.639; in [6] it was 1.04; in test [7], 0.172. Besides, the composite z-score is 0.121 in test [8]; 0.447 in test [9]; 0.952 in test [10]; 0.661 in test [11]; 0.173 in test [13]; -0.362 in test [14]. In addition, the composite z-score in test [15] was -0.518; in test [16] it was -0.152; in test [17] it was -0.229; in test [18] it was -0.532; in test [19], 0.685; in test [20], -0.0047. In addition, the z-score in test [4] was 0.0141 (inactive); in [12], -0.689.

Regarding `C=C(/C(=C/C[C@H](OC(=O)c1ccncc1)c1ccccc1OCCO)c1cnc2ccccc2c1)C(C)C`, the composite z-score in test [1] is 1.06; in [2], -0.117; in test [3], 0.37; in test [5] it was 1.47; in test [6] it was 1.06; in test [7], 1.15. Besides, the composite z-score in test [8] stood at 1.59; in test [9], 1.07; in test [10] it was 1.72; in test [11], 1.41; in [13] it was 1.05; in test [14], 0.547. Also, the composite z-score in test [15] is -0.558; in [16], 0.0374; in test [17], 0.172; in test [18], -0.0809; in [19] it was 0.358; in test [20] it was 1.73. In addition, the z-score in test [4] was 0.82 (inactive); in [12] it was -2.63.

As to `COc1cc2c(cc1OC)CN(C(=O)[C@@H]1[C@H]3C(=O)O[C@H](c4ccccc4)[C@H](c4ccccc4)N3[C@H](c3ccc(O)cc3)[C@@]13C(=O)Nc1ccc(C#CCCO)cc13)CC2`, the composite z-score is 0.552 in test [1]; -0.0984 in test [2]; 0.562 in test [3]; 1.19 in [5]; 0.422 in test [6]; -0.0629 in [7]. Moreover, the composite z-score came out at 0.547 in test [8]; 0.755 in test [9]; 0.924 in [10]; 1.12 in test [11]; 0.686 in test [13]; 0.758 in test [14]. Moreover, the composite z-score was -0.224 in [15]; -0.0538 in test [16]; -0.11 in [17]; -0.102 in test [18]; 0.678 in [19]; 0.319 in test [20]. Further, the z-score was -0.117 (inactive) in [4] and -1.09 in [12].

In the case of `Nc1cc(Br)ccc1C(=O)O`, the composite z-score in test [1] was -0.0113; in test [2], 0.149; in test [3], -0.155; in test [5], 0.339; in test [6] it was 0.285; in test [7] it was 0.029. Also, the composite z-score in test [8] is 0.111; in test [9] it was 0.241; in test [10], 0.0301; in test [11], -0.0633; in test [13], 0.285; in test [14] it was 0.955. In addition, the composite z-score in test [15] is 0.885; in test [16] it was -0.0045; in [17], -0.0626; in [18], 0.0558; in test [19], 0.0546; in test [20], 1.39. Further, the figures for the z-score in test [4] and in test [12] were -0.00991 (inactive) and -0.518, respectively.
